Shown are actives, neighbours in structure and some others; about 4% of the full set was active somewhere.
TWEAK-Fn14 inh – inhibitors of TWEAK-Fn14 signaling, primary screen, luciferase reporter cells, uHTS; hit rate 2% among 360,000; AID 1159606, 2016; TWEAK-stimulated Fn14 reporter cells, luciferase luminescence, 8 h; inhibition, % at 10 µM; in the data active = inhibition above about 50%
HIF-2a inh – HIF-2a reporter inhibitors, primary screen, luminescence, 786-0 RCC cells. 786-0 RCC cells HIF-2a reporter, luciferase luminescence, overnight. inhibition, % at 18.8 µM. hit rate 0.72% among 360,000;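 active = inhibition of the luminescence signal of 40% or more relative to plate controls, in a single-dose primary screen at 18.75 µM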
KKLEB cytotox – cytotoxicity in KKLEB CF airway cells, primary screen, cytotoxicity control for CF NF-kB inhibitor project, cell-based, uHTS, fluorescence assay plates; KKLEB CF airway cells viability, ATPlite luminescence, overnight; hits give low values; cells stimulated with P. aeruginosa culture filtrate; activity change (cytotoxicity), % at 5 µM; hit rate 0.36% among 360,000; AID 602141, 2011;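 active = corrected activity change at or below -50% at 5 µM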
CF NFkB block – inhibitors of PAF-induced NF-kB signaling, primary screen, cell-based, GFP fluorescence, uHTS; inhibition, % at 5 µM; AID 588850, 2011; KKLEB NF-kB-GFP reporter, GFP fluorescence overnight; hit rate 0.86% among 360,000;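 active = at least 50% inhibition at 5 µM, scaled per plate between neutral and stimulator controls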;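 also: PAF is a Pseudomonas aeruginosa culture filtrate used as stimulus; plate controls were PAF-stimulated DMSO wells for no effect and unstimulated DMSO wells for full effect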
Peg3 promoter – Peg3 promoter-driven luciferase inhibitors, primary screen, cell-based, HeLa, luciferase luminescence | HeLa PEG-Prom luciferase reporter, overnight | inhibition, % at 20 µM | hit rate 1.7% among 360,000 | AID 588405, 2011;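 active = inhibition of at least 50% at 20 µM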
TROY signal inh – inhibitors of TROY-driven NF-kB signaling, primary screen, Q293 LMP1-TROYcd cells, NF-kB luciferase, uHTS; Q293 LMP1-TROYcd NF-kB luciferase reporter, 4 h; inhibition, % at 10 µM; hit rate 0.98% among 360,000; AID 1347056, 2019;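 active = compounds whose plate-normalised and pattern-corrected inhibition of the luciferase reporter signal at the single screening dose is 50% or more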
Mdm2 MdmX conf – retested Mdm2-MdmX interaction blockers, confirmation, cell-based, luminescence, single concentration, set 2; SaOS-2 split-luciferase Mdm2/MdmX complementation; AID 504601, 2011; inhibition, % at 8 µM; hit rate 99% among 740; shares compounds with HIF-2a inh;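 active = mean inhibition of the luminescence signal across two replicates at or above 26 percent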
Target sequence (O15151 whole entry, looked up): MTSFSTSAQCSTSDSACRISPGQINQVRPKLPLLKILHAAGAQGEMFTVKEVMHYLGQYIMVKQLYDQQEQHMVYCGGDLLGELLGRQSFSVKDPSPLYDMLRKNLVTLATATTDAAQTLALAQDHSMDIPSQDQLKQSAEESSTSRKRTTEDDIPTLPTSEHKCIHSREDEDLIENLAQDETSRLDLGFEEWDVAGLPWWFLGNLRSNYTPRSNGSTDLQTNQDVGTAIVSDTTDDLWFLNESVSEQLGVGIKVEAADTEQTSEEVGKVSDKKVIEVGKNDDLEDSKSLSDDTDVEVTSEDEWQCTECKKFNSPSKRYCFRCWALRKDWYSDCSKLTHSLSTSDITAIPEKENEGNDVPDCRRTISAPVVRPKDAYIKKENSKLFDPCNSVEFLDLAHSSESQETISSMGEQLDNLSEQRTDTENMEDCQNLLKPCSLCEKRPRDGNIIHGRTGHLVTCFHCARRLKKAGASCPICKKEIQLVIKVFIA
Target sequence (Q00987 whole entry, looked up): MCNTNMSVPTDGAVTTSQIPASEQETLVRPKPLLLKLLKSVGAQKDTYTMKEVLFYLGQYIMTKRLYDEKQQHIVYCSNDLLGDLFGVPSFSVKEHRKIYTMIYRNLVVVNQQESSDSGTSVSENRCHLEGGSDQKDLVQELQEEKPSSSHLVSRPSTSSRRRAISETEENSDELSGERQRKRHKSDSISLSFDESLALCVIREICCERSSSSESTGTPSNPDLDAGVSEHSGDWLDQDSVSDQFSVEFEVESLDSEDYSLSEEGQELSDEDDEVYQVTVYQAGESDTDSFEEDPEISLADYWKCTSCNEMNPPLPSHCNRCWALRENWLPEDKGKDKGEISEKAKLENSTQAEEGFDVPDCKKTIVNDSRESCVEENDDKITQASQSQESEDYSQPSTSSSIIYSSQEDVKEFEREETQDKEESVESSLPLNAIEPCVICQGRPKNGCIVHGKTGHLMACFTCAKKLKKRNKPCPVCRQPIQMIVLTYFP
HIF-2a inh conf – HIF-2a reporter inhibitor retest, confirmation, luminescence, 786-0 RCC cells | AID 651580, 2012 | hit rate 56% among 1,800 | HIF-2a luciferase reporter luminescence, overnight | shares compounds with HIF-2a inh | inhibition, % at 18.8 µM;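 active = mean inhibition across four replicates of at least 40 percent at the single tested concentration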
HIF-1a counter – HIF-1a luciferase reporter signal reduction – MiaPaCa-2 cells, single concentration, counter-screen for HIF-2a inhibitor project, confirmation | shares compounds with HIF-2a inh | MiaPaCa-2 HIF-1a luciferase reporter, desferoxamine, overnight | inhibition, % at 18.8 µM | hit rate 72% among 1,800 | AID 651589, 2012;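 active = mean inhibition of the reporter signal across four replicates at the single tested dose of 50% or more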
* hit, by the source's call.

How did Cc1nnc(SCC(=O)Nc2cc(Cl)ccc2Cl)n1CC1CCCO1 (stereo not given) do in these assays?
TWEAK-Fn14 inh: 11; HIF-2a inh: 10; KKLEB cytotox: -11; CF NFkB block: 5; Peg3 promoter: 9; TROY signal inh: -14

Results for O=S(=O)(c1ccc2c(c1)C(=NO)c1cc(S(=O)(=O)N3CCCCC3)ccc1-2)N1CCCCC1 ?
TWEAK-Fn14 inh: 13; HIF-2a inh: 87*; KKLEB cytotox: -106*; CF NFkB block: 100*; Peg3 promoter: 86*; TROY signal inh: -22; HIF-2a inh conf: 82*; HIF-1a counter: 103*

How did Clc1cccc(Cl)c1/C=N/Nc1c(Cl)cncc1Cl do in these assays?
TWEAK-Fn14 inh: 6; HIF-2a inh: 8; KKLEB cytotox: 1; CF NFkB block: -2; Peg3 promoter: 24; TROY signal inh: -17

What do the screens show for `CCOc1c(Br)cc(CNc2ccc3c(c2)OCCO3)cc1OC`?
TWEAK-Fn14 inh: 85*; HIF-2a inh: 43*; KKLEB cytotox: -14; CF NFkB block: 33; Peg3 promoter: 33; TROY signal inh: 59*; HIF-2a inh conf: 40; HIF-1a counter: 77*

What do the screens show for `CCOC(=O)C(C)(C)N(Cc1ccccc1C)S(=O)(=O)c1ccc(Cl)c([N+](=O)[O-])c1`?
TWEAK-Fn14 inh: 26; HIF-2a inh: 40*; KKLEB cytotox: -1; CF NFkB block: 2; Peg3 promoter: 100*; TROY signal inh: -5; HIF-2a inh conf: 21; HIF-1a counter: 42

Results for Cc1cc(C(=O)CCl)c(C)n1CCc1ccc(Cl)cc1 ?
TWEAK-Fn14 inh: 5; HIF-2a inh: 48*; KKLEB cytotox: -30; CF NFkB block: 30; Peg3 promoter: 98*; TROY signal inh: 13; HIF-2a inh conf: 49*; HIF-1a counter: 105*

What do the screens show for `Cc1ccc(NC(=O)[C@H](Cc2c[nH]c3ccccc23)NC(=O)[C@@H]2Cc3ccccc3CN2)c(C)c1`?
TWEAK-Fn14 inh: 3; HIF-2a inh: -47; KKLEB cytotox: -4; CF NFkB block: -24; Peg3 promoter: -13; TROY signal inh: -4; Mdm2 MdmX conf: 98*

Results for COc1ccc(C#Cc2ccc3c(c2)c(=O)c2ccccc2n3C)cc1 ?
TWEAK-Fn14 inh: -44; HIF-2a inh: -83; KKLEB cytotox: 13; CF NFkB block: -66; Peg3 promoter: -42; TROY signal inh: -17

Results for Cc1ccc(C2(c3ccc(C)cc3)CC2C(=O)Nc2ccc([N+](=O)[O-])cc2O)cc1 (stereo not given) ?
TWEAK-Fn14 inh: 66*; HIF-2a inh: -18; KKLEB cytotox: -85*; CF NFkB block: 84*; Peg3 promoter: 53*; TROY signal inh: 56*; Mdm2 MdmX conf: 95*

How did CCCC[C@H](CN[C@@H](CNC)[C@H](C)CC)NCCC12CCC(CC1)C2 do in these assays?
TWEAK-Fn14 inh: -11; HIF-2a inh: -7; KKLEB cytotox: -1; CF NFkB block: -12; Peg3 promoter: 102*; TROY signal inh: -20; Mdm2 MdmX conf: 103*

How did COc1ccc(-c2nc3ccc(C)cn3c2NCc2ccccc2)cc1SC1CCCCC1 do in these assays?
TWEAK-Fn14 inh: 43; HIF-2a inh: -28; KKLEB cytotox: -14; CF NFkB block: 21; Peg3 promoter: 33; TROY signal inh: 2
